The full data set covers some 7,900 targets. This sample favours those with a hit. About 0.6% of all pairs of compound and target were hits.
Columns and labels:
Assay in all cases: log2 fold change, soluble protein after heating vs DMSO (PISA); higher = thermal stabilisation; K562 cells, 10 uM, 30 min; active = over 0.2 and 3.5 SD of the protein, either way, in both replicates (recomputed)
[1] = compound: C1=CC=C(C=C1)[C@H](COC2=CC3=C(C=C2)NC(=O)N3)NC(=O)C4=CC=CN(C4=O)CC5=CC(=C(C=C5)F)F
Summary of the method: (§1)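 For each measurement, 10 μM compound was applied for 30 min to K562 cells at 2×10^6 cells/mL. Aliquots were heated for 3 min across 48°C-58°C, pooled, and extracted in PBS with 0.5% NP-40 at 4°C; the supernatant after 21,000xg for 90 min was soluble protein. This was quantified by TMTpro 16plex LC-MS/MS with channel sums equalised, and thermal stability was reported relative to control samples from duplicates, on a log2 fold-change scale.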

[2] = compound: CC1=C(SC2=C1C(=N[C@H](C3=NN=C(N32)C)CC(=O)N)C4=CC=C(C=C4)Cl)C
Summary of the method: as §1

[3] = compound: Cc1sc2c(c1C)C(c1ccc(Cl)cc1)=N[C@@H](CC(=O)OC(C)(C)C)c1nnc(C)n1-2
Summary of the method: as §1

[4] = compound: c1ccc([C@@H]2C[C@H]2NC2CCNCC2)cc1
Summary of the method: as §1

[5] = compound: CC1=C2C(=CC=C1)N=C(N(C2=O)C3=CC=CC=C3C)CN4C=NC5=C(N=CN=C54)N
Summary of the method: as §1

Measured: log2 fold change

TM7SF3 (UniProt Q9NS93)
Sequence of UniProt Q9NS93 (Q9NS93 whole entry, looked up): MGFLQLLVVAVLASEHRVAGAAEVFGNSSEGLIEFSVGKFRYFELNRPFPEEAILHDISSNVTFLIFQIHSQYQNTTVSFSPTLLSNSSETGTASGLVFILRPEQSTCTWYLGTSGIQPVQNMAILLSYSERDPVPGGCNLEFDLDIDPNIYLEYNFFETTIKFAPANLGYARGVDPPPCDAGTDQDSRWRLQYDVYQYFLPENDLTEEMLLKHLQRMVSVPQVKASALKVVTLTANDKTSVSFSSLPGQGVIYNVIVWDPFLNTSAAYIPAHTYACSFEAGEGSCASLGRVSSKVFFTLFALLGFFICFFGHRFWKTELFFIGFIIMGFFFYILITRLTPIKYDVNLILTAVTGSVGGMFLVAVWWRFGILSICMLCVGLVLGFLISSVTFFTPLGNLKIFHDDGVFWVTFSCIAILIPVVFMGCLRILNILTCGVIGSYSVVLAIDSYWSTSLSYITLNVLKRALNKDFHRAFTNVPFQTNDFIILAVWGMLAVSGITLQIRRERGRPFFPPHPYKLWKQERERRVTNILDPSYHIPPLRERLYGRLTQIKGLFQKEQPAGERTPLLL
inactive: [1] -0.058 | [2] 0.104 | [3] -0.037 | [4] 0.196

STAT3 (UniProt P40763)
Sequence of UniProt P40763 (P40763 whole entry, looked up): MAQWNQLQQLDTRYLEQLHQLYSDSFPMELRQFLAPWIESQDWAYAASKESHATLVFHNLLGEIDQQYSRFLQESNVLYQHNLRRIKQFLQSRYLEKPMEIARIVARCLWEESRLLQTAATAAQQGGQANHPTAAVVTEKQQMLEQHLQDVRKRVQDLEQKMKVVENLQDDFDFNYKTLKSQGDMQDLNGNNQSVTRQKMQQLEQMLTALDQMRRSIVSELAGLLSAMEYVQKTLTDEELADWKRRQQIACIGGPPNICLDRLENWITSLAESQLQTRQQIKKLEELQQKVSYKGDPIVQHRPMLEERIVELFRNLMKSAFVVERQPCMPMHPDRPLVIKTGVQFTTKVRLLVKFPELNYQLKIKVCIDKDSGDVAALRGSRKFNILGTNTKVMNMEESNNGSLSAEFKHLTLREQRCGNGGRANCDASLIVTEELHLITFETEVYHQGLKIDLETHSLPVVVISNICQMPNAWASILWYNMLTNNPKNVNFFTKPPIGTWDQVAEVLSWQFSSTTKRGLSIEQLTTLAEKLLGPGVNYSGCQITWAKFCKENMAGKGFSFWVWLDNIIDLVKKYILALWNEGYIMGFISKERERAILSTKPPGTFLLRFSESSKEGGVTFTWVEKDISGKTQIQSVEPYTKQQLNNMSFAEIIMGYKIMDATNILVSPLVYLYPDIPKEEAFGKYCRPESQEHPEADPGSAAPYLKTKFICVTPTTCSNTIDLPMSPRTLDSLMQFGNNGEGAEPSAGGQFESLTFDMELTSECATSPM
inactive: [1] -0.033 | [2] 0.034 | [5] 0.1 | [3] 0.024 | [4] -0.006

SSB (UniProt E7ERC4)
inactive: [5] 0.188

STK26 (UniProt Q9P289)
Sequence of UniProt Q9P289 (Q9P289 whole entry, looked up): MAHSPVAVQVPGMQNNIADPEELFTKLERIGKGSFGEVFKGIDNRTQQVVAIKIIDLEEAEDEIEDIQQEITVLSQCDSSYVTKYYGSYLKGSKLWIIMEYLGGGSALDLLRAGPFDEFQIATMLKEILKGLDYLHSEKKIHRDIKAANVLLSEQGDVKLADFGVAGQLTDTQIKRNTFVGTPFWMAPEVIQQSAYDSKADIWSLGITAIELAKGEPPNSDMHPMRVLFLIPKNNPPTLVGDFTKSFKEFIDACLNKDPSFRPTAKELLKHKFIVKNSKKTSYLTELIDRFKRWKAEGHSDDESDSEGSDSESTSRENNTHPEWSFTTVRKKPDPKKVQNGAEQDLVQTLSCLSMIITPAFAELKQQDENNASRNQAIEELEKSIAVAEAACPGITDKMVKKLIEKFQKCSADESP
inactive: [1] -0.077 | [2] -0.029 | [5] -0.006 | [3] 0.004 | [4] 0.026

TM7SF2 (UniProt O76062)
Sequence of UniProt O76062 (O76062 whole entry, looked up): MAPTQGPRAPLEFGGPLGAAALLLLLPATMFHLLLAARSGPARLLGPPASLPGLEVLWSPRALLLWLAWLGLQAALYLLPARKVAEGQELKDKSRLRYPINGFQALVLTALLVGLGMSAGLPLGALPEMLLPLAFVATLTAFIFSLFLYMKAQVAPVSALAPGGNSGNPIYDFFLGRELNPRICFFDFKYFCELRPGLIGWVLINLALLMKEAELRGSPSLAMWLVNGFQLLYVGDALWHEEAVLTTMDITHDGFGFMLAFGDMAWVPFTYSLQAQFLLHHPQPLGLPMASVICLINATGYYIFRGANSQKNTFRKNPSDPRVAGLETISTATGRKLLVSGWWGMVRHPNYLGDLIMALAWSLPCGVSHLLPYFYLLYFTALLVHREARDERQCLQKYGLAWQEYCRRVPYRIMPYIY
inactive: [2] 0.182 | [5] -0.129 | [4] 0.159

SUN1 isoform 9 (UniProt O94901)
Sequence of UniProt O94901 (O94901 whole entry, looked up): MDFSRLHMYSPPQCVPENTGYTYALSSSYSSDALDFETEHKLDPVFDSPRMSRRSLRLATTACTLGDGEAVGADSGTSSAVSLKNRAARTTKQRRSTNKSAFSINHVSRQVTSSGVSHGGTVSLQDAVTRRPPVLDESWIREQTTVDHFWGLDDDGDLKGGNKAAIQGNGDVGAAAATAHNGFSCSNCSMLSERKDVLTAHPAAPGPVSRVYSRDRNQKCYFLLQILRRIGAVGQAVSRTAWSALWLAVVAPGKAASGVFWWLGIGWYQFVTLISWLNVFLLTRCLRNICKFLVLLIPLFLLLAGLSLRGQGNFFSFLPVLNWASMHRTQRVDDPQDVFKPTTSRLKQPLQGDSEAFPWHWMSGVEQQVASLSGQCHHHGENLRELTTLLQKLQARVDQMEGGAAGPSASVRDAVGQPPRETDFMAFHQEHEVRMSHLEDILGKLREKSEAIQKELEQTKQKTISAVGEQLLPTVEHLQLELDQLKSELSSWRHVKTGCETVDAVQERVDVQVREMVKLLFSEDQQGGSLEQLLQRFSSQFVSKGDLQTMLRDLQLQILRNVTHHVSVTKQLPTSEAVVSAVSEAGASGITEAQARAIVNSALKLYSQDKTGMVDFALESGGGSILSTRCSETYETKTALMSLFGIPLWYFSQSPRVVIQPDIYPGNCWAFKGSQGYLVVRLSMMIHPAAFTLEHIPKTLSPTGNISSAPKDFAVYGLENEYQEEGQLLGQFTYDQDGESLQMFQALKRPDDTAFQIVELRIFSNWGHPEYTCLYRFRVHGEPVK
inactive: [2] -0.114 | [5] 0.013 | [3] 0.109 | [4] 0.018

SMARCB1 (UniProt Q12824)
Sequence of UniProt Q12824 (Q12824 whole entry, looked up): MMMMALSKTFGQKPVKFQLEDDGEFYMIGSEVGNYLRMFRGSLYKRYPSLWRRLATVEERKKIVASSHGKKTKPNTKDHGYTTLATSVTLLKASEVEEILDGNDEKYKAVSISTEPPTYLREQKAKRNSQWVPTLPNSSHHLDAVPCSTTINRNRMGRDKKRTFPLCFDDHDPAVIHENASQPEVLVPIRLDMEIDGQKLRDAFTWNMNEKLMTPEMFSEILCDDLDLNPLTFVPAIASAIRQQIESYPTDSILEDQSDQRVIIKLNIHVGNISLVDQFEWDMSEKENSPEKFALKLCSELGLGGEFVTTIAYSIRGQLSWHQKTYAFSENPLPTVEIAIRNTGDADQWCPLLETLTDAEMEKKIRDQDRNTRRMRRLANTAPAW
inactive: [2] 0.057 | [5] -0.041 | [3] 0.015 | [4] 0.18

From the supplement of paper PMC10849652
